Measurements published in the supplement of paper PMC10849652.
Targets with a hit are over-represented here; the source holds about 7,900 in all. About 0.6% of all pairs of compound and target were hits.

Key:
Experiment in all cases: log2 fold change, soluble protein after heating vs DMSO (PISA); higher = thermal stabilisation; K562 cells, 10 uM, 30 min; active = over 0.2 and 3.5 SD of the protein, either way, in both replicates (recomputed)
[1] = compound: Cc1ccc(NC(=O)c2ccc(CN3CC[C@H](N(C)C)C3)c(C(F)(F)F)c2)cc1Nc1nccc(-c2cncnc2)n1 [bafetinib]
Method in brief: (§1)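 Quantification of soluble protein used TMTpro 16plex LC-MS/MS, with channel sums equalised. Samples were the supernatant after 21,000xg for 90 min of pooled aliquots from K562 cells (2×10^6 cells/mL) treated with 10 μM compound for 30 min, heated for 3 min over 48°C-58°C, and extracted in PBS with 0.5% NP-40 at 4°C. Values, from duplicates, describe thermal stability against control samples on a log2 fold-change scale.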

[2] = compound: Cc1cccc(CC(=O)N2CCc3c2ccc(-c2cn(C)c4ncnc(N)c24)c3F)n1
Method in brief: as §1

[3] = compound: Cc1cn(-c2cc(NC(=O)c3ccc(C)c(Nc4nccc(-c5cccnc5)n4)c3)cc(C(F)(F)F)c2)cn1 [nilotinib]
Method in brief: as §1

[4] = compound: Cc1nc(Nc2n[nH]c3c2CN(C(=O)N[C@H](CN(C)C)c2ccccc2)C3(C)C)c2sccc2n1
Method in brief: as §1

[5] = compound: Cc1nc(Nc2ncc(C(=O)Nc3c(C)cccc3Cl)s2)cc(N2CCN(CCO)CC2)n1 [dasatinib]
Method in brief: as §1

[6] = compound: Cc1ncc(-c2ccnc(Nc3ccc(S(C)(=O)=O)cc3)n2)n1C(C)C
Method in brief: as §1

[7] = compound: Cn1cc(-c2ccc3c(c2)CCN3C(=O)Cc2cccc(C(F)(F)F)c2)c2c(N)ncnc21
Method in brief: as §1

[8] = compound: Cn1cc(-c2ccc3nnc(C(F)(F)c4ccc5ncccc5c4)n3n2)cn1
Method in brief: as §1

[9] = compound: Cn1cncc1[C@@](N)(c1ccc(Cl)cc1)c1ccc2c(c1)c(-c1cccc(Cl)c1)cc(=O)n2C [tipifarnib]
Method in brief: as §1

[10] = compound: FC(F)(F)c1ccc(/C=C/c2nc(COc3ccc(CCCCn4ccnn4)cc3)co2)cc1 [mubritinib]
Method in brief: as §1

Measured: log2 fold change

MKRN2 (UniProt Q9H000)
UniProt Q9H000, sequence (Q9H000 whole entry, looked up): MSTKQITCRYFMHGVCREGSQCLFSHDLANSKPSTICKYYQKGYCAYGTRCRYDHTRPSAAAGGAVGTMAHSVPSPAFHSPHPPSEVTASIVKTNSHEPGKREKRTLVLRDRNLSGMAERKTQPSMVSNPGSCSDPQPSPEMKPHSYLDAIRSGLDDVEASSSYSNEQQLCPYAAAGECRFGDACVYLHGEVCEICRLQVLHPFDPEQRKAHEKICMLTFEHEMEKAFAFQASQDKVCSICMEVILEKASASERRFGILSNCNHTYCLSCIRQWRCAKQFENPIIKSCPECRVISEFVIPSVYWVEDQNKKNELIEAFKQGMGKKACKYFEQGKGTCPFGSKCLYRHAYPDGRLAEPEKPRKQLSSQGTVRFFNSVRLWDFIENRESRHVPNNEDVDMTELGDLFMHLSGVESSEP
inactive: [1] 0.073 | [2] -0.194 | [3] -0.048 | [4] -0.062 | [5] -0.088 | [6] 0.066 | [7] -0.284 | [8] -0.099 | [9] -0.01 | [10] -0.142

NA, A0A096LPI6
inactive: [1] -0.076 | [2] -0.043 | [3] 0 | [4] -0.007 | [5] -0.005 | [6] -0.04 | [7] -0.003 | [8] -0.028 | [9] -0.038 | [10] 0.024

MRPL50 (UniProt Q8N5N7)
inactive: [1] -0.079 | [2] -0.035 | [3] 0.008 | [4] 0.114 | [5] 0.183 | [6] -0.064 | [7] 0.022 | [8] 0.117 | [9] -0.163 | [10] -0.039

NUP98 (UniProt P52948)
UniProt P52948, sequence (P52948 whole entry, looked up): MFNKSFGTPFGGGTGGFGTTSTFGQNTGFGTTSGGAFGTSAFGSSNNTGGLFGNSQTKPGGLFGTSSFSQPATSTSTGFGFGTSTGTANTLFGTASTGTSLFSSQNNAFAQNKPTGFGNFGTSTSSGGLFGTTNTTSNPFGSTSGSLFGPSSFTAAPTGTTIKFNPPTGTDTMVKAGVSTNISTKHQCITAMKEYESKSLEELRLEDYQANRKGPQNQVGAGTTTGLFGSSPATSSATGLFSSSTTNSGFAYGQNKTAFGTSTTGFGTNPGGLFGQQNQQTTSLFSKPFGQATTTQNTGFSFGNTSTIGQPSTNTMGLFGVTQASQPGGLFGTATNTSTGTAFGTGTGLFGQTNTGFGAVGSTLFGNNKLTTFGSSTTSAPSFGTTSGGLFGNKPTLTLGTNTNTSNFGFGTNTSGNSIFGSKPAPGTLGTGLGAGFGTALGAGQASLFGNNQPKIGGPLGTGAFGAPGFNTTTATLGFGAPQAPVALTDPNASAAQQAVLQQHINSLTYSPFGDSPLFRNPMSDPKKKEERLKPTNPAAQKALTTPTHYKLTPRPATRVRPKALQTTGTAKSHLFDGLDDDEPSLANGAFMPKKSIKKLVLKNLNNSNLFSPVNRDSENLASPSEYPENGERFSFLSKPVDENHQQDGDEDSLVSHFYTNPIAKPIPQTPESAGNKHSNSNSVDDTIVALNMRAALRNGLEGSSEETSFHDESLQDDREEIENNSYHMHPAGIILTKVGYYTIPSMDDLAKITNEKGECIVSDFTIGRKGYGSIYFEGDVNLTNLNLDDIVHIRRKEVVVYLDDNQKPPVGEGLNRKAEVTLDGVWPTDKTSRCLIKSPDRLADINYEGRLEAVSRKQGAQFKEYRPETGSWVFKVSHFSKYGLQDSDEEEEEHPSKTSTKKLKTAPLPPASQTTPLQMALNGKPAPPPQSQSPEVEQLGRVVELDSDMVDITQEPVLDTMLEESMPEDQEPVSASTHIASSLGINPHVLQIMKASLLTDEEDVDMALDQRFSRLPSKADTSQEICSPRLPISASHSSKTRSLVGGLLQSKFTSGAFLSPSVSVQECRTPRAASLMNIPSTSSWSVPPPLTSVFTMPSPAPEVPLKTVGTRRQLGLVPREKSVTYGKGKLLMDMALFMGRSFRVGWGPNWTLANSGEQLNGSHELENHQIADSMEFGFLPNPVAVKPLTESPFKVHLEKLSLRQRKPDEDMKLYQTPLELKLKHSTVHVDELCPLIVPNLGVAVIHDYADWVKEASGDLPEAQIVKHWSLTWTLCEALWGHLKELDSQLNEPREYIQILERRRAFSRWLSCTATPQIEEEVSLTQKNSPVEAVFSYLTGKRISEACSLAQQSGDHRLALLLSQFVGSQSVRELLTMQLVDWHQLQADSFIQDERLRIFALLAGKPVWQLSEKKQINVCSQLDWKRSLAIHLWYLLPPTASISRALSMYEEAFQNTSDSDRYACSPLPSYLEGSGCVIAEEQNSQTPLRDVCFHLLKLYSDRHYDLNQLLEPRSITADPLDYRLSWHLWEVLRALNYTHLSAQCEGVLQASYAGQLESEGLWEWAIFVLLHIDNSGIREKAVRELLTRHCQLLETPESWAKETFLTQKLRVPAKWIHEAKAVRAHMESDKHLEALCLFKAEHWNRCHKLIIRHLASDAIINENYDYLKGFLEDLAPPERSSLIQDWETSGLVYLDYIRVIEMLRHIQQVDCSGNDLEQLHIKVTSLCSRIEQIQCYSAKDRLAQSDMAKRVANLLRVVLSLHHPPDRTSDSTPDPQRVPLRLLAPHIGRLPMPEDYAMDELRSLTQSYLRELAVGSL
inactive: [1] -0.008 | [2] 0.018 | [3] -0.034 | [4] -0.062 | [5] -0.077 | [6] -0.044 | [7] -0.026 | [8] -0.075 | [9] 0.005 | [10] 0

NBN (UniProt O60934)
UniProt O60934, sequence (O60934 whole entry, looked up): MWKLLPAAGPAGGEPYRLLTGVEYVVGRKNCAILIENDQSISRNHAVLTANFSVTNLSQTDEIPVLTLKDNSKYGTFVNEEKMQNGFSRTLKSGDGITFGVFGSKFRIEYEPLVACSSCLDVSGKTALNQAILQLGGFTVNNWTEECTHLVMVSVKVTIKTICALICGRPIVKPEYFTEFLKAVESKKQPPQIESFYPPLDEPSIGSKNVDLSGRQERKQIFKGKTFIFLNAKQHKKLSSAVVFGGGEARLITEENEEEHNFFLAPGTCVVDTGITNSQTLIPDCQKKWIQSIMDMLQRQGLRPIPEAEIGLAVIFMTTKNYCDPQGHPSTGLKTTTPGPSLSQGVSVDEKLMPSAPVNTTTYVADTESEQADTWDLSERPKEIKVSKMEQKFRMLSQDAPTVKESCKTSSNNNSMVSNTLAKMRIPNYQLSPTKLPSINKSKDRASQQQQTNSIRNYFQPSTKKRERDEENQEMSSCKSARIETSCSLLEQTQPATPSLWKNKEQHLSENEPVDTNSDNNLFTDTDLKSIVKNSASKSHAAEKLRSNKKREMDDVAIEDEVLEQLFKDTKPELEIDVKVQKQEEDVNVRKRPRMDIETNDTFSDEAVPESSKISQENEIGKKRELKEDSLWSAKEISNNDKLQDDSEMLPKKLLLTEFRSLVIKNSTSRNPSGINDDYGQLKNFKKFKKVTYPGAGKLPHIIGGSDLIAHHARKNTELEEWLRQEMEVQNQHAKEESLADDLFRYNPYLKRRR
inactive: [1] -0.021 | [2] 0.031 | [3] 0.018 | [4] -0.198 | [5] -0.171 | [6] 0.048 | [7] 0.031 | [8] 0.064 | [9] -0.016 | [10] 0.131
